Most compounds without a hit are left out; they make up all but 19% or so of the library.
DT40 TDP1 no CPT: qHTS for Inhibitors of human tyrosyl-DNA phosphodiesterase 1 (TDP1): qHTS in cells in absence of CPT. DT40 Tdp1-/- hTDP1 cells, no CPT, ATP luminescence, 48 h. AID 686978, 2013. 15% of 420,000 active. Potency, µM (titrated, usually from 46.2 µM), inactives show top-dose activity change, negative = growth inhibition, most hits filed as inhibitors; further: potency means the concentration at half of the fitted maximal effect; nearly all actives have a fitted effect of over 55% in size
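Compound effects on proliferation are scored in DT40 Tdp1-/-;hTDP1 cells in the absence of CPT. ATP levels (CellTiter-Glo luminescence) are recorded after a ≥48 hr, 37 °C incubation.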
HT1080NT lethal: kills 2HG-producing HT-1080-NT fibrosarcoma cells; Potency, µM (series often up to 46.1 µM), for inactives: top-dose activity, negative = less viability, most hits filed as cytotoxic; AID 686970; 1.6% of 360,000 active; HT-1080-NT fibrosarcoma viability, CellTiter-Glo ATP luminescence, 48 h;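 further: NT is the 2HG producing partner of a matched IDH1 knockdown line; potency means the concentration at half of the fitted maximal effect; 0% = DMSO-treated cells and -100% = media-only wells without cells; nearly all actives have a fitted effect of over 55% in size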
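Toxicity toward the 2HG-producing NT line was scored as %Activity, normalised to DMSO and no-cell wells, from CellTiter-Glo luminescence after 48 hours' treatment.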
IL1B secr inh: inhibitors of inflammasome signaling (IL-1 beta secretion) | activity change, % at 57.5 µM | 4.7% of 360,000 active | THP-1 LPS/ATP IL-1B secretion, AlphaLISA, 16 h; active compounds read low; in the data active means activity change below about -50%; inconclusive means mostly about -30% to -49%
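Secreted IL-1B measured by AlphaLISA bead assay after 16 h compound exposure of THP-1 cells; compounds (final up to 57.5 uM) added 1 h before LPS (250 ng/mL) and ATP (1.25 mM) stimulation; lower signal means less secretion.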
TDP1 cell CPT: growth inhibition of DT40 Tdp1-/-;hTDP1 cells with camptothecin (screen for TDP1 inhibitors). 12% of 420,000 active. Potency, µM (doses to about 46.2 µM), for the others: at the highest dose activity change, negative = growth inhibition, actives largely listed as inhibitors. chicken DT40 Tdp1-/-;hTDP1 cells + 20 nM CPT, ATP luminescence, 48 h; further: potency means the concentration at half of the fitted maximal effect; nearly all actives have a fitted effect of over 55% in size
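Chicken DT40 Tdp1-/- cells complemented with human TDP1, 400 cells/well, exposed to compounds plus 20 nM camptothecin for at least 48 h at 37 C; viability read as ATP content by CellTiter-Glo luminescence.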
HT1080 IDH1KD tx: kills HT-1080 cells with IDH1 knockdown | HT-1080 IDH1 knockdown viability, ATP luminescence, 48 h | Potency, µM (top dose mostly 46.1 µM), for inactives: at the top dose activity, negative = toxicity, most hits filed as cytotoxic | 2% of 360,000 active;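 further: potency means the concentration at half of the fitted maximal effect; 0% = DMSO wells and -100% = cell-free medium wells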
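In this qHTS, HT-1080 cells depleted of IDH1 are exposed for 48 h at 37 °C to compound titrations. Toxicity is scored from CellTiter-Glo luminescence, with DMSO as full viability and medium alone as none.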
The depositor's hits bear a star; ? = inconclusive; . = no result shown; ! = not confirmed by another sample; [ ] = dose if it differs, or a comment. Unless noted, the call rests on the fitted dose curve; in most records, active means well fitted curve in the direction sought with a large enough effect; inconclusive means small, poorly fitted or top-dose-only effect, or another doubt; inactive means no such curve, though single readings can be large; an effect the other way counts as inactive or inconclusive. Unless noted, on the % scale 0 is the no-effect control and ±100 the full control effect.

SMILES	DT40 TDP1 no CPT	HT1080NT lethal	IL1B secr inh	TDP1 cell CPT	HT1080 IDH1KD tx
COc1ccc(CNCCc2c[nH]c3ccccc23)c(OC)c1OC	12µM*	-2%	-58*	16µM*	?
COc1cc(O)c(C(=O)O)c(-c2cc(O)c(O)cc2C)c1	16µM*	-2%	27	4.6µM*	3%
COc1ccccc1CCNC(=O)CCC(=O)N1CC2C[C@@H](C1)Cn1c2cccc1=O	-8%	3%	-13	-6%	-1%
C[N+]1(CCF)[C@@H]2CC[C@H]1CC(OC(=O)C(O)(c1ccccc1)c1ccccc1)C2 (stereo partly drawn)	-2%	.	.	11%	.
CC(=O)c1cccc(OCC(O)CN2CC=C(c3ccccc3)CC2)c1 (stereo not drawn)	16µM*	-1%	-2	?	17%
O=C1C=CC2C3C(=O)N(c4ccccc4)C(=O)C3C1N2Cc1ccccc1 (stereo not drawn)	2.3µM*	?	-97*	2.1µM*	10µM*
COc1ccc(C2SCC(=O)Nc3c2c(C)nn3-c2ccccc2)cc1OC (stereo not drawn)	1%	0%	-2	-18%	1%
O=C1NC(=O)N(c2ccc(Cl)cc2)C(=O)/C1=C\c1ccc(Sc2nc3ccccc3[nH]2)o1	?	-4%	-2	16µM*	-6%
COc1ccc(C2CC(=O)Oc3c2c(=O)oc2ccccc32)c(OC)c1OC (stereo not drawn)	-3%	.	.	-12%	.
COc1ccc2nc(NC(=O)c3nc(S(=O)(=O)Cc4cccc(C)c4)ncc3Cl)sc2c1	2.1µM*	.	.	1.6µM*	.
CCOP(=O)(/C(C#N)=C(\C)O)c1ccccc1 (stereo not drawn)	?	-2%	14	-21%	0%
CC(O)(CS(=O)(=O)c1ccccc1)C(=O)Nc1cccc(C(F)(F)F)c1 (stereo not drawn)	2%	5%	0	-14%	-9%
COC1=C[C@@H]2C3=C([C@@H]2C1=O)[C@@H](NC(C)=O)CCc1cc(OC)c(OC)c(OC)c13	-19%	10%	10	-4%	-10%
C[C@H]1[C@@H](OS(=O)(=O)O)C[C@@H]2C[C@H]([C@@H](O)c3cc(=O)[nH]c(=O)[nH]3)NC3=NC[C@H]1N32	3.7µM*	2.1µM*	-23	2.3µM*	.
C=CCn1c(O)c(/C=N/NC(=O)c2ccncc2)c(=O)[nH]c1=O	18%	29%	-12	6%	23%
C=CCN1CCc2cccc3c2C1Cc1ccc(O)c(O)c1-3 (stereo not drawn)	5.2µM*	.	.	13µM*	.
CN1CCCN(C(=O)COc2ccccc2Br)CC1	0%	-2%	3	5%	1%
N#Cc1ccc(NC(=O)CN2C(=O)NC3(CCCCCCC3)C2=O)cc1Cl	7.3µM*	-4%[9.24 µM]	6	12µM*	?
C=C1C(=O)O[C@H]2C[C@@H](C)[C@@H]3C=CC(=O)[C@@]3(C)C[C@H]12	0.65µM*	?	-111*	1µM*	8.2µM*
c1ccc(Nc2ccc(Nc3ccccc3)cc2)cc1	6.5µM*	-26%	-25	?	-14%
CN1C(=O)CCC2(C)C1=CCC1C2CCC2(C)C1CCC2(C)O (stereo not drawn)	-21%	1%	3	-23%	1%
CC(C)c1ccc(C2N3CCCN23)cc1 (stereo not drawn)	-4%	12%	8	-4%	17%
CCCC1=Nc2cc(C(=O)NCCc3ccc(OCC)cc3)ccc2Sc2ccccc21	21µM*	.	.	?	.
Cn1c(O)c(C=NCCCN2CCCC2=O)c(=O)n(C)c1=O	-4%	-6%	-5	-16%	1%
Clc1ccc(-c2nc3ccc(Cl)cn3c2CN2CCOCC2)cc1	23µM*	-6%	-18	?	-6%
SMILES	DT40 TDP1 no CPT	HT1080NT lethal	IL1B secr inh	TDP1 cell CPT	HT1080 IDH1KD tx
COc1cc2c(cc1OC)CN(c1ccc([N+](=O)[O-])c(C(F)(F)F)c1)CC2	21µM*	?	-51*	16µM*	?
O=C(NCc1ccccc1)c1cccn(Cc2cccc(Cl)c2)c1=O	?	-13%	-16	?	0%
Cc1ccc(CNC(=O)CCCn2c(=O)c3sccc3n(CC(=O)Nc3c(C)cccc3C)c2=O)cc1	-16%	.	.	-2%	.
COc1cccc(CNCCc2cccc(F)c2)c1OC	?	-9%	-8	?	3%
Cc1cc(C)n(-c2nc3nonc3nc2Nc2cccc(C)c2C)n1	?	3%	10	?	0%
COc1ccc(N/N=C/c2c(O)n(-c3ccc(C)c(C)c3)c(=O)[nH]c2=O)cc1	29µM*	?	-6	?	?
Cc1cc(C)c(S(=O)(=O)NCC2CCC(C(=O)N3CCC4(CC3)OCCO4)CC2)c(C)c1 (stereo not drawn)	-28%	8%	-1	-15%	12%
CCOc1ccc(OCC)c(NC(=O)CN2CCN(c3ccc(C)cc3C)CC2)c1	16µM*	3%	-24	?	7%
O=C1NC(=O)N(Cc2ccco2)C(=O)/C1=C/C=C/c1ccco1	9.2µM*	23µM*	-100*	7.3µM*	21µM*
ClCCN(CCCl)c1ccc(/C=C/c2sc3ccccc3[n+]2CCCCI)cc1	2.5µM*	.	.	3.2µM*	.
COc1ccc(CN2CC3CC(C2)c2cccc(=O)n2C3)cc1OC (stereo not drawn)	-5%	-10%	1	?	-26%
Nc1ncnc2c1ncn2[C@@H]1O[C@@H]2COP(O)(=S)O[C@H]2[C@H]1O (stereo partly drawn)	-5%	.	.	6%	.
CC1([N+](=O)[O-])COP(=O)(Nc2cccc(Br)c2)OC1 (stereo not drawn)	?	2%	-16	-11%	8%
CC(C)c1ccc(NC(=O)C2CCC(CNS(=O)(=O)c3ccc4c(c3)CCCC(=O)N4)CC2)cc1 (stereo not drawn)	16µM*	.	.	13µM*	.
CC(N)(COP(=O)(O)Oc1ccccc1)C(=O)O (stereo not drawn)	-5%	.	.	-19%	.
Cc1ccc(CCNC(=O)c2cc3cc(S(=O)(=O)N4CCCCC4)ccc3n2C)cc1	2.9µM*	.	.	7.3µM*	.
Cc1nn(Cc2ccccc2)c(C)c1C(=O)OCC(=O)Nc1ccccc1SCC#N	-23%	-4%	10	3%	-11%

High-throughput results (PubChem)
